# Screening data (PubChem)
# Sampled rows, rich in hits. Any-hit rate of the full collection: about 19%.
# IL1B secr inh – inhibitors of inflammasome signaling (IL-1 beta secretion) | THP-1 LPS/ATP IL-1B secretion, AlphaLISA, 16 h; hits give low values | activity change, % at 57.5 µM | hit rate 4.7% among 360,000 | AID 743279; in the data active = activity change below about -50%; inconclusive = mostly about -30% to -49%
#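 Secreted IL-1B measured by AlphaLISA bead assay after 16 h compound exposure of THP-1 cells; compounds (final up to 57.5 uM) added 1 h before LPS (250 ng/mL) and ATP (1.25 mM) stimulation; lower signal means less secretion.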
# ELG1 repair inh – inhibitors of ELG1-dependent DNA repair in HEK293T cells | HEK293T ELG1-luciferase reporter, luminescence, 16 h; DNA damage induced by 5-fluorouridine | Potency, µM (doses to about 46.1 µM), inactives show top-dose activity change, negative = inhibition, hits mostly inhibitors | hit rate 2.3% among 330,000; also: potency is read from the fitted curve at half-maximal effect; nearly all actives have a fitted effect of over 55% in size
#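 Cells (2,000 per well) received 5-fluorouridine plus test compound or DMSO and were incubated 16 hr at 37 °C, 5% CO2. Luciferase activity was read by luminescence 30 min after ONE-Glo addition; signal suppression marked inhibition of damage-induced ELG1 function.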
# HT1080 IDH1KD tx – HT-1080 IDH1 knockdown cell toxicity (counter line). AID 686971. HT-1080 IDH1 knockdown viability, ATP luminescence, 48 h. hit rate 2% among 360,000. Potency, µM (titrated, usually from 46.1 µM), for inactives: at the top dose activity, negative = toxicity, actives largely listed as cytotoxic;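 also: potency is read from the fitted curve at half-maximal effect; 0% = DMSO wells and -100% = cell-free medium wells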
#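 CellTiter-Glo luminescence after 48 h compound exposure at 37 degrees C of IDH1-knockdown HT-1080 cells in 5% FBS RPMI. %Activity scaled between DMSO wells and cell-free media wells, with curves fitted and assigned curve classes.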
# DT40 TDP1 no CPT – qHTS for Inhibitors of human tyrosyl-DNA phosphodiesterase 1 (TDP1): qHTS in cells in absence of CPT; DT40 Tdp1-/- hTDP1 cells, no CPT, ATP luminescence, 48 h; Potency, µM (series often up to 46.2 µM), for inactives: at the highest dose activity change, negative = growth inhibition, most hits filed as inhibitors; hit rate 15% among 420,000; also: potency is read from the fitted curve at half-maximal effect; nearly all actives have a fitted effect of over 55% in size
#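 Readout: luminescence from CellTiter-Glo after 30 min in the dark at RT. Cells: DT40 Tdp1-/- with stable hTDP1, 400/well. Exposure: compounds alone, ≥48 hr, 37 °C.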
# DT40 TDP1 CPT – growth inhibition of DT40 Tdp1-/-;hTDP1 cells with camptothecin (screen for TDP1 inhibitors). chicken DT40 Tdp1-/-;hTDP1 cells + 20 nM CPT, ATP luminescence, 48 h. Potency, µM (titrated, usually from 46.2 µM), without a hit: top-dose activity change, negative = growth inhibition, usual class: inhibitors. hit rate 12% among 420,000. AID 686979; also: potency is read from the fitted curve at half-maximal effect; nearly all actives have a fitted effect of over 55% in size
#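 Cell growth measured by CellTiter-Glo luminescence after a minimum 48 h, 37 C compound exposure with 20 nM CPT in Tdp1-knockout DT40 cells stably expressing hTDP1, seeded 400/well; qHTS titration format.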
# HT1080-NT tox – kills 2HG-producing HT-1080-NT fibrosarcoma cells; AID 686970; Potency, µM (highest dose often 46.1 µM), for the others: at the top dose activity, negative = less viability, hits mostly cytotoxic; HT-1080-NT fibrosarcoma viability, CellTiter-Glo ATP luminescence, 48 h; hit rate 1.6% among 360,000;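 also: NT is the 2HG producing partner of a matched IDH1 knockdown line; potency is read from the fitted curve at half-maximal effect; 0% = DMSO-treated cells and -100% = media-only wells without cells; nearly all actives have a fitted effect of over 55% in size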
#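 Fibrosarcoma NT cells, 750 per well in 5% FBS RPMI, were exposed to compound for 48 hours. Viability: CellTiter-Glo luminescence.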
# Starred values were filed as active, the others as inactive; u = inconclusive; x = no result given; ! = not active in a repeat; [ ] = another dose, or the depositor's remark. Unless noted, calls follow the shape of the dose curve; as a rule, active = well fitted curve in the direction sought with a large enough effect; inconclusive = small, poorly fitted or top-dose-only effect, or another doubt; inactive = no such curve, though single readings can be large; an effect the other way counts as inactive or inconclusive. Unless noted, % is scaled to controls: 0 for no effect and ±100 for the full control effect.
SMILES,IL1B secr inh,ELG1 repair inh,HT1080 IDH1KD tx,DT40 TDP1 no CPT,DT40 TDP1 CPT,HT1080-NT tox
C=CCC[C@@H](Cc1ccc(F)cc1)C(=O)OC[C@@H](Cc1ccccc1)NC(=O)[C@@H](CC=C)CC(=O)N[C@@H](CO)Cc1ccccc1,-16.8,u,-16.0%,u,u,-3.9%
CCS(=O)(=O)c1ccc2oc(SCC(=O)Nc3ccc(OC)cc3OC)nc2c1,0.1,7.1%,-1.7%,-30.3%,-10.4%,1.9%
O=C(Cc1ccccc1)Nc1ccc2oc(=O)ccc2c1,-2.6,10.1%,15.4%,-5.7%,2.5%,9.4%
Cc1nc(C)c(C(=O)NNS(=O)(=O)c2ccc3ccccc3c2)s1,53.5,-19.3%,u,23.1µM*,u,u
COC(=O)c1cc2c(ccn2-c2ccc(F)cc2)n1CC(=O)N1CCN(C(=O)c2ccco2)CC1,u,16.4µM*,16.1%,u,u,18.2%
CC1(C)CC2CC(C)(CN2C(=O)COC(=O)c2ccccc2C(F)(F)F)C1 (stereo not drawn),15.6,8.1%,-15.1%,u,u,-9.1%
CCN(C(=O)c1ccc(Cl)c([N+](=O)[O-])c1)c1ccccc1,-24.0,u,-4.9%,14.6µM*,u,13.0%
COc1ccc(COc2cc(-c3cccc(OC)c3)nc3ccc(NC(=O)c4ccc(OC)cc4)cc23)cc1,80.2,4.11µM*,4.61µM*,3.26µM*,2.59µM*,5.17µM*
Cc1nc2c(nnn2Cc2ccccc2Cl)c(=O)[nH]1,11.4,1.8%,9.7%,-24.9%,-6.2%,12.0%
CN(CC(=O)NCCC1=CCCCC1)S(=O)(=O)c1ccc2c(c1)c(=O)n(C)c(=O)n2C,-9.9,u,-0.2%,u,8.2µM*,-3.8%
CCCOc1ccc(CC(=O)N/N=C\c2ccc(F)cc2)cc1,-2.0,-1.0%,-7.9%,u,-23.0%,-6.8%
CO/N=C/C(C#N)=C/c1cc(C(=O)c2ccccc2)cn1C,-11.6,12.0%,-17.6%,20.6µM*,-20.1%,-12.6%
CN(C)CC(O)CN1C(=O)N(CN2C(=O)N(CC(O)CN(C)C)C(=O)C2(C)C)C(C)(C)C1=O (stereo not drawn),15.6,0.0%,u,3.2%,7.2%,13.7%
Cc1ccc(NC(=O)c2cc(S(=O)(=O)NCCC3=CCCCC3)ccc2F)cc1F,-76.9*,u,u,16.4µM*,u,u
COc1ccc(CNc2ccnc(-c3ccccc3CN(C)C)n2)c(OC)c1,x,x,x,14.6µM*,u,x
CC(C)(C)c1ccc(S(=O)(=O)N2CCCCC2C(=O)NCc2ccccn2)cc1 (stereo not drawn),23.5,u,5.1%,u,23.1µM*,2.9%
O=C(CC1SC(=Nc2ccccc2)N(CCc2ccccn2)C1=O)Nc1ccc(F)cc1 (stereo not drawn),-9.4,-16.8%,u,u,u,u
Cc1c(C#N)c(N)nc(Cl)c1C#N,-167.8*,-15.8%,u,u,-28.1%,u
C[C@@H]1CN([C@H](C)CO)C(=O)Cc2cc(NC(=O)Nc3ccccc3)ccc2O[C@@H]1CN(C)C(=O)Nc1ccc2c(c1)OCO2,-21.0,-9.0%,-2.5%,-4.3%,0.7%,1.2%
CS(=O)(=O)N1CCN(C(=O)c2cc(-c3cccnc3)nc3ccc(Cl)cc23)CC1,42.7,u,0.0%,u,0.0%,-2.8%
CC(C)(C)n1cnc2cc(NCc3ccccc3Cl)ccc21,x,x,x,14.6µM*,u,x
CN1C(=O)Cc2cc(S(=O)(=O)CCC(=O)N3CCN(c4ccccc4F)CC3)ccc21,x,x,x,3.3%,u,x
COc1ccc(C)cc1NS(=O)(=O)c1ccc2c(c1)N(C)CCO2,20.0,u,-6.3%,14.6µM*,u,4.1%
c1ccc2c(c1)nc(N1CCOCC1)c1nncn12,-4.1,10.6%,11.1%,u,-6.1%,-1.7%
CCN(CC)C(=O)[C@H]1CC(CC(=O)NCc2cccc(C(F)(F)F)c2)C(=O)N2CCc3c([nH]c4ccc(OC)cc34)[C@]12C (stereo partly drawn),0.0,-12.4%,-22.9%,14.6µM*,16.4µM*,-7.3%
SMILES,IL1B secr inh,ELG1 repair inh,HT1080 IDH1KD tx,DT40 TDP1 no CPT,DT40 TDP1 CPT,HT1080-NT tox
O=C(NC1=NCCS1)c1ccc(Cl)c(S(=O)(=O)N2CCc3ccccc32)c1,0.0,u,0.6%,u,u,10.3%
O=C(Nc1cc(S(=O)(=O)N2CCCCC2)ccc1Oc1ccccc1)C1=COCCO1,-8.3,-30.0%,-1.4%,u,u,0.9%
COc1ccc(Nc2ccc3cc(S(=O)(=O)N4CCCC4)ccc3n2)cc1Cl,x,x,x,20.6µM*,20.6µM*,x
CC(=C/c1ccccc1)/C=N/NC(=O)c1cnccn1,-2.0,u,4.5%,-1.4%,-21.5%,11.2%
Cc1sc2ccccc2[n+]1CCC(C)S(=O)(=O)[O-] (stereo not drawn),-13.3,-1.7%,13.4%,-0.9%,-9.3%,7.8%
Cc1cc(C)c2c(c1)/C(=c1/sc3n(c1=O)CN(c1ccccc1)CN=3)C(=O)N2,-9.0,u,u,16.4µM*,10.3µM*,0.1%
CC1(C)C(=O)Nc2ccccc2N1C(=O)COC(=O)Cc1ccccc1F,8.4,15.6%,23.1%,-18.8%,u,13.9%
Cc1c(C#N)c(O)n(CCO)c(=O)c1N=Nc1ccc2c(c1)COC2=O,-57.4*,0.2%,-0.3%,u,-10.1%,-5.3%
COc1ccc(CCNC(=O)CN2C(=O)NC(c3ccccc3)(c3ccccc3)C2=O)cc1,-23.1,25.9µM*,-10.2%,u,u,-10.4%
COc1ccc2ccccc2c1/C=N/Nc1ccc(Cl)c(C(=O)O)c1,35.6,17.0%,0.6%,-27.2%,5.4%,3.7%
O=C(CN1CCCc2ccccc21)N/N=C/c1ccccc1,18.0,u,-2.7%,16.4µM*,u,-2.5%
CCOc1ccc(-n2cc(-c3ccccc3)c3c(NCCc4ccccc4)ncnc32)cc1,x,x,x,23.1µM*,u,x
CCCCCCn1cc(CN2CC(N3CCN(Cc4ccccc4F)CC3)CS2(=O)=O)nn1 (stereo not drawn),-0.6,x,0.4%,u,-29.7%,-6.3%
